# Source: PubChem (National Center for Advancing Translational Sciences (NCATS))
# L3MBTL1 inh: qHTS Assay for the Inhibitors of L3MBTL1. AlphaScreen L3MBTL1–H3K9me1 peptide binding. AID 485360, 2010. Potency, µM (top dose mostly 57.1 µM), for inactives: top-dose activity, negative = inhibition, hits mostly inhibitors. actives 0.66% (n = 230,000); further: on the % scale 0 is the no-effect control and ±100 the full control effect; nearly all actives have a fitted effect of over 60% in size
#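 AlphaScreen proximity signal between nickel-chelate acceptor and streptavidin donor beads (final 10 ug/mL) reports binding of 50 nM L3MBTL1 to 75 nM biotin-H3 K9me1 peptide; complex incubated with compounds 30 min at room temperature; cefsulodin titration as control.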
# JMJD2A Tudor inh: qHTS Assay for Inhibitors of JMJD2A-Tudor Domain; Lysine-specific demethylase 4A (Homo sapiens), O75164; AlphaScreen JMJD2A-Tudor / H3K4me3 peptide binding; Potency, µM (series often up to 114 µM), for inactives: at the top dose activity change, negative = inhibition, most hits filed as inhibitors; actives 4.4% (n = 390,000); AID 504339, 2011; further: on the % scale 0 is the no-effect control and ±100 the full control effect; nearly all actives have a fitted effect of over 50% in size
# G9a block: qHTS Assay for Inhibitors of Histone Lysine Methyltransferase G9a; AID 504332, 2011; actives 8.8% (n = 350,000); Potency, µM (top dose mostly 102 µM), inactives show at the highest dose activity, negative = inhibition, hits mostly inhibitors; G9a H3K9 monomethylation, AlphaScreen, 2 h; Histone-lysine N-methyltransferase EHMT2 (Homo sapiens), Q96KQ7; further: on the % scale 0 is the no-effect control and ±100 the full control effect; nearly all actives have a fitted effect of over 75% in size
# Target sequence (Q96KQ7 913-1193 limits assumed): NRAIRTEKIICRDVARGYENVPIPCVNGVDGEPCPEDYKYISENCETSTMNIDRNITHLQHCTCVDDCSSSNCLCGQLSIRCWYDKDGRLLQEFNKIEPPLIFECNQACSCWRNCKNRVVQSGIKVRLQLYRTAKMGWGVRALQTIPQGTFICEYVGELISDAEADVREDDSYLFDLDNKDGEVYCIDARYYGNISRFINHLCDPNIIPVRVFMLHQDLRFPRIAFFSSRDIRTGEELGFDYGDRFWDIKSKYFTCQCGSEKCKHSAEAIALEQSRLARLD
#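 Quantitative HTS format: methyltransferase activity on a biotin-tagged H3K9 peptide is measured by AlphaScreen, using a rabbit anti-monomethyl-H3K9 antibody with streptavidin donor and anti-IgG acceptor beads. Final levels are 20 nM enzyme, 500 nM peptide, 20 uM SAM; 2 h RT.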
# BAZ2B inh: qHTS Assay for Inhibitors of BAZ2B | Bromodomain adjacent to zinc finger domain protein 2B (Homo sapiens), Q9UIF8 | AlphaScreen BAZ2B-H3K14Ac peptide displacement | Potency, µM (titrated, usually from 114 µM), inactives show at the top dose activity change, negative = inhibition, hits mostly inhibitors | actives 4.4% (n = 360,000); further: on the % scale 0 is the no-effect control and ±100 the full control effect; nearly all actives have a fitted effect of over 60% in size
#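 AlphaScreen luminescence quantifies BAZ2B engagement of H3K14Ac peptide; the protein and biotinylated peptide are both at 50 nM final, buffer PBS pH 7.4 with 0.01% Tween-20, all steps at room temperature.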
# HP1b binding inh: HTS for Inhibitors of HP1-beta Chromodomain Interactions with Methylated Histone Tails | Chromobox protein homolog 1 (Homo sapiens), P83916 | AlphaScreen HP1-beta / biotin-H3K9me3 peptide binding | Potency, µM (highest dose often 114 µM), for the others: at the top dose activity change, negative = inhibition, most hits filed as inhibitors | actives 0.56% (n = 390,000); further: nearly all actives have a fitted effect of over 70% in size
# Target sequence (P83916 whole entry, looked up): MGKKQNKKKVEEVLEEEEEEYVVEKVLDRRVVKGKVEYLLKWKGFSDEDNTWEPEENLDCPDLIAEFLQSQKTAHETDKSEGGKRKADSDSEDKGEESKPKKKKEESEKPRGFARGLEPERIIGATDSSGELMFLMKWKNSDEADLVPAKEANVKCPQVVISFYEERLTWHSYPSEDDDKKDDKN
#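 AlphaScreen: HP1-beta (50 nM) preformed 30 min with biotin-H3(1-18)K9me3 peptide (50 nM) in PBS pH 7.4, 0.01% Tween-20. Compound added for 30 min at RT, then streptavidin donor/nickel chelate acceptor beads (10 ug/mL) for 30 min.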
# * hit, by the source's call; ? = inconclusive; · = no result shown; ! = a repeat was not active; [ ] = remark or other dose. In the library only some 11% were active in any assay of this set; here they are far more common. The call rests on the fitted dose curve; in most records, active means well fitted inhibition curve with a large enough effect; inconclusive means small, poorly fitted or top-dose-only effect; inactive means no such curve, though single readings can be large or run the other way. Potency means the concentration at half of the fitted maximal effect.
SMILES,L3MBTL1 inh,JMJD2A Tudor inh,G9a block,BAZ2B inh,HP1b binding inh
O=C(O)Cc1nnc(-c2cc3ccccc3[nH]2)s1,·,-34%,·,·,·
O=[N+]([O-])c1ccccc1-c1ccc(C(=S)N2CCCCC2)o1,?,45µM*,20µM*,25µM*,50µM*
COc1ccc2c(c1)c1ccc3c(c1n2C)C(=O)C=CC3=O,-7%,40µM*,1.8µM*,?,6.3µM*
COc1ccc(-c2c(C(=O)O)nc3ccccc3c2C(=O)O)cc1,11%,25µM*,?,-28%,2%
CCOC(=O)c1cc(-c2ccccc2)n(CCC(=O)Nc2ccc(C(F)(F)F)cc2)c1C,·,-36%,-51%[59 µM],-12%,4%
Cc1ccc(NC(=O)CN2C(=O)S/C(=C\c3ccc(C(=O)O)cc3)C2=O)cc1,2%,?,2%,56µM*,28%
CCCCNC(=O)c1sc(=S)n(-c2ccccc2OC)c1N,-15%,-30%,16µM*,-34%,?
O=C(Oc1ccc2ccccc2c1Cl)N1CCCCCC1,32%,29%,82%[59 µM],61%,89%
Cc1ccc2[nH]c(=O)c3cc(C(=O)NCc4cccc(Cl)c4)sc3c2c1,·,-4%,-3%[59 µM],12%,64%
CS(=O)(=O)c1cccc(-c2nnc(NC(=O)c3ccc4ncsc4c3)o2)c1,-8%,?,?,4%,27%
COc1ccc(/C=C(\CC(=O)O)c2nc3ccccc3s2)cc1O,·,-23%,11%,-12%,21%
Cc1nnc(SCc2cc(=O)[nH]c(=S)[nH]2)s1,4%,?,28µM*,?,77%
Cc1ccccc1-c1nc(NC(=O)CSc2ncnc3sc4c(c23)CCCC4)ns1,·,-11%,12%[59 µM],2%,34%
CCCCCCC1CC(CCc2nc(=S)[nH][nH]2)C(=O)O1 (centres undefined),-1%,32µM*,1.6µM*,0%,-17%
CCC(=O)/C=C1/Sc2ccccc2N1CC,-3%,?,8.9µM*,-9%,-14%
CCCC(=O)Nc1nc(-c2ccc(OC)cc2)cs1,·,-11%,11%[12.7 µM],-5%,11%
O=C(CSC1=N/C(=C/c2ccco2)C(=O)N1c1ccc(OC(F)F)cc1)NC1CCS(=O)(=O)C1 (centres undefined),-1%,?,45µM*,50µM*,-13%
Cc1ccc(C)c(Cn2c3ccccc3c3cnn(CC(=O)NC(C)CCc4ccccc4)c(=O)c32)c1 (centres undefined),·,-4%,-5%[59 µM],60%,38%
CS(=O)(=O)NCC(c1ccco1)N1CCN(c2ccc(F)cc2)CC1 (centres undefined),-1%,-5%,45µM*!,-18%,34%
O=C(O)Cn1cc(/C=N/NC(=O)c2cc3cc(Br)ccc3o2)c2ccccc21,·,7%,-35%,50µM*,43%
CC1(C)CC(=O)C(C(c2cccnc2)C2C(=O)CC(C)(C)CC2=O)C(=O)C1,·,-32%,50µM*,-1%,32%
O=C(CCCOc1ccccc1)Nc1cc(S(=O)(=O)N2CCOCC2)ccc1N1CCOCC1,-4%,-8%,7%[12.7 µM],2%,44%
COc1ccc(-c2ccc(SCC(=O)c3cccs3)nn2)cc1OC,-2%,-14%,50µM*,-23%,5%
Cc1ccc(-n2nc(C(=O)NC(C)C)c(=O)n(C)c2=O)cc1,·,-10%,-5%[59 µM],-1%,7%[57 µM]
CCOC(=O)Cc1[nH]nc2c1C(c1cc(OC)ccc1OC)C(C#N)=C(N)O2 (centres undefined),-21%,?,11%,?,18%
SMILES,L3MBTL1 inh,JMJD2A Tudor inh,G9a block,BAZ2B inh,HP1b binding inh
O=C(NCc1ccccc1)C(c1ccncc1)N(C(=O)c1ccccn1)c1ccccc1 (centres undefined),·,25µM*,22µM*,50µM*,47%
C/C=C1\COC(C(=O)NCc2cccc(OC)c2OC)(C(F)(F)F)C=C1C=C(C)C (centres undefined),·,-4%,·,·,25%
COc1ccc(-c2oc3ccc(N4CCOCC4)cc3c2/C=C/c2ccc(OC)c(OC)c2)cc1,-4%,-31%,50µM*,?,26%
N#CCN(CC#N)C(=O)C1c2ccccc2Oc2ccccc21,·,40µM*,·,-7%,14%
COCCN(CCOC)Cc1cc(=O)oc2cc3c(cc12)CCC3,-8%,-12%,50µM*,-26%,52%
Cc1ccc(C)c(Cn2c(=O)cc(C(F)(F)F)c3c(C)nn(C)c32)c1,·,70%,58%[59 µM],60%,104%
